# Results as given in paper PMC11006913.
# Biological target: PROP1 (Homo sapiens, UniProt O75360 56-141)
# Test: PBM; 200 nM protein, PBS
# Conditions: dsDNA, one strand shown
# Sequence of PROP1 (O75360 56-141): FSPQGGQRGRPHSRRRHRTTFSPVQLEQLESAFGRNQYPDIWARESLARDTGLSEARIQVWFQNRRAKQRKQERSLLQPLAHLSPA
row,Sequence,binding signal
1,GGTTTATA,"7.99 upbm affinity estimate (log intensity, higher = more binding, comparable within an allelic series)"
2,AATTAGGT,"11 upbm affinity estimate (log intensity, higher = more binding, comparable within an allelic series)"
3,AGGAGGCC,"6.87 upbm affinity estimate (log intensity, higher = more binding, comparable within an allelic series)"

# Biological target: NKX3-2 (Homo sapiens, UniProt P78367 192-278, P234S)
# Sequence (P78367 192-278 P234S): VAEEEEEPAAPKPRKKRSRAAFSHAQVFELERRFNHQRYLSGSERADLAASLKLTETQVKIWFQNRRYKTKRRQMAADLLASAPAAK
# Test: PBM; 200 nM protein, PBS
# Conditions: dsDNA, one strand shown
row,Sequence,binding signal
1,AAGCTAGG,"10.4 upbm affinity estimate (log intensity, higher = more binding, comparable within an allelic series)"
2,ACGGTGCC,"10.5 upbm affinity estimate (log intensity, higher = more binding, comparable within an allelic series)"
3,CATCGACC,"10.6 upbm affinity estimate (log intensity, higher = more binding, comparable within an allelic series)"

# Biological target: CRX (Homo sapiens, UniProt O43186 26-111, R41L)
# Sequence (O43186 26-111 R41L): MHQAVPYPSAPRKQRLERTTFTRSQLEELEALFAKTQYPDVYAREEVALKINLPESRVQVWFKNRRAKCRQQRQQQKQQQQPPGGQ
# Test: PBM; 200 nM protein, PBS
# Conditions: dsDNA, one strand shown
row,Sequence,binding signal
1,TGGCTTAA,"11.5 upbm affinity estimate (log intensity, higher = more binding, comparable within an allelic series)"
2,CGGATTTA,"12.3 upbm affinity estimate (log intensity, higher = more binding, comparable within an allelic series)"
3,GATAAGCC,"12.4 upbm affinity estimate (log intensity, higher = more binding, comparable within an allelic series)"
4,CGAGATTA,"12.4 upbm affinity estimate (log intensity, higher = more binding, comparable within an allelic series)"
5,ACTTAATC,"12.4 upbm affinity estimate (log intensity, higher = more binding, comparable within an allelic series)"
6,CTAAGCCC,"11.5 upbm affinity estimate (log intensity, higher = more binding, comparable within an allelic series)"

# Biological target: NKX3-2 (Homo sapiens, UniProt P78367 192-278)
# Sequence (P78367 192-278): as the sequence (P78367 192-278 P234S) above, with S43P counted along it
# Test: PBM; 200 nM protein, PBS
# Conditions: dsDNA, one strand shown
row,Sequence,binding signal
1,AAGCTAGG,"10.4 upbm affinity estimate (log intensity, higher = more binding, comparable within an allelic series)"
2,ACGGTGCC,"10.5 upbm affinity estimate (log intensity, higher = more binding, comparable within an allelic series)"
3,CATCGACC,"10.6 upbm affinity estimate (log intensity, higher = more binding, comparable within an allelic series)"
